Nrf2 inh: Nrf2 pathway inhibition; A549 ARE-Fluc reporter, luciferase luminescence, 18-24 h; Potency, µM (top dose mostly 46 µM), without a hit: top-dose activity change, negative = inhibition, most hits filed as inhibitors; 360,000 compounds, 2.1% hits; further: on the % scale 0 is the no-effect control and ±100 the full control effect; nearly all actives have a fitted effect of over 60% in size
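Nrf2 function is reported as luminescence of an ARE-controlled luciferase in A549 cells. Compounds were tested at several concentrations, and a CellTiter-Fluor read on the same wells flagged cytotoxicity.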
ELG1 repair inh: ELG1-dependent DNA repair inhibition; HEK293T ELG1-luciferase reporter, luminescence, 16 h; DNA damage induced by 5-fluorouridine; Potency, µM (doses to about 46.1 µM), for the others: top-dose activity change, negative = inhibition, actives largely listed as inhibitors; 330,000 compounds, 2.3% hits; further: on the % scale 0 is the no-effect control and ±100 the full control effect; nearly all actives have a fitted effect of over 55% in size
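5-Fluorouridine DNA damage + compound/DMSO, 2,000 cells/well, 16 h, 37 °C/5% CO2. ONE-Glo, 30 min RT, luminescence. Readout = decrease in reporter signal.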
Nrf2 ARE act: Nrf2 pathway activation | AREc32 ARE-luciferase reporter (MCF7-derived line), luminescence, 24 h | Potency, µM (titrated, usually from 46.1 µM), without a hit: top-dose activation, usual class: activators | 410,000 compounds, 0.31% hits; further: % of control where 0% means no effect; nearly all actives have a fitted effect of over 65% in size
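Each well held 1000 AREc32 cells, which were incubated with compound for 24 hr at 37 deg C after overnight attachment, and ARE reporter activity was quantified by firefly luciferase luminescence.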
A549 tox-1: counter-screen for Nrf2 inhibitors: cytotoxicity in A549 cells. A549 ARE-Fluc cells, CellTiter-Fluor viability, 18-24 h. AID 504648. 390,000 compounds, 0.16% hits. Potency, µM (titrated, usually from 46 µM), inactives show top-dose activity change, negative = cytotoxicity, hits mostly inhibitors; further: on the % scale 0 is the no-effect control and ±100 the full control effect
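A549 ARE-Fluc cells in 5% FBS OPTI-MEM, 5000 cells/well, rested 2 h then exposed to compounds in concentration-response for 18-24 h at 37 °C. Viability by CellTiter-Fluor fluorescence (Ex 405/Em 525) after 30 min; luciferase luminescence (BugLite, 15 min, RT) read afterwards.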
FLuc counter 3: counter-screen for Nrf2 inhibitors: firefly luciferase enzyme inhibition; shares compounds with Nrf2 inh; purified firefly luciferase, luminescence inhibition; Potency, µM (series often up to 57.5 µM), for inactives: at the top dose activity change, negative = inhibition, usual class: inhibitors; 1,400 compounds, 4% hits; further: on the % scale 0 is the no-effect control and ±100 the full control effect; nearly all actives have a fitted effect of over 65% in size
Target sequence (P08659 whole entry, looked up): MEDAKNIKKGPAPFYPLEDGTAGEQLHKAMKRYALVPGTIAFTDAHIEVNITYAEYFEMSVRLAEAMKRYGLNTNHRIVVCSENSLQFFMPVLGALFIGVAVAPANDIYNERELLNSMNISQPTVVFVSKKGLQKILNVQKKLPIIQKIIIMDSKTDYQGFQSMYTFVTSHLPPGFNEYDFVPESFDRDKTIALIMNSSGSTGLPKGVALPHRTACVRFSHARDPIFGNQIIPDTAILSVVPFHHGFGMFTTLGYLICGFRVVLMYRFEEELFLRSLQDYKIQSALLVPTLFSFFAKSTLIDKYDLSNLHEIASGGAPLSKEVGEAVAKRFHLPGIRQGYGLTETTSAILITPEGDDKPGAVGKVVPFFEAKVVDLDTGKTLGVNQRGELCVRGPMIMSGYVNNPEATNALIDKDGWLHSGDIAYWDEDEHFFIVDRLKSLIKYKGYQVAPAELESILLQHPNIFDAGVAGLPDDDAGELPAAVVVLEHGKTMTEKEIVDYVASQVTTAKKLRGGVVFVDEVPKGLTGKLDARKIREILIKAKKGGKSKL
A549 tox-2: toxic to A549 ARE-Fluc cells in Nrf2 counterscreen; shares compounds with Nrf2 inh; A549 ARE-Fluc cells, cytotoxicity counterscreen; Potency, µM (series often up to 46.1 µM), inactives show at the top dose activity change, negative = cytotoxicity, actives largely listed as inhibitors; 1,400 compounds, 2% hits; AID 720523;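 further: cells exposed to compounds for 18 to 24 hours; on the % scale 0 is the no-effect control and ±100 the full control effect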
Nrf2 ARE inh: Nrf2 inhibition confirmed, A549 ARE-luciferase. 1,400 compounds, 74% hits. shares compounds with Nrf2 inh. A549 ARE-firefly luciferase reporter, luminescence. Potency, µM (top dose mostly 46.1 µM), for the others: top-dose activity change, negative = inhibition, hits mostly inhibitors; further: on the % scale 0 is the no-effect control and ±100 the full control effect; nearly all actives have a fitted effect of over 65% in size
The depositor's hits bear a star; ? = inconclusive; . = no result shown; [ ] = remark or other dose. Compounds with a hit are over-represented: about 3.7% of the library has one in this group of screens. The call rests on the fitted dose curve; in most records, active means well fitted curve in the direction sought with a large enough effect; inconclusive means small, poorly fitted or top-dose-only effect, or another doubt; inactive means no such curve, though single readings can be large; an effect the other way counts as inactive or inconclusive. Potency means the concentration at half of the fitted maximal effect.

SMILES | Nrf2 inh | ELG1 repair inh | Nrf2 ARE act | A549 tox-1 | FLuc counter 3 | A549 tox-2 | Nrf2 ARE inh
COc1cc(NC(=S)NCc2cccs2)cc(OC)c1 | 3% | 0% | 3% | 2% | . | . | .
Cc1ccc(-c2c[n+]3c(n2-c2ccccc2)CCC3)cc1 | 6.5µM* | 2.3µM* | 2% | -10% | 2% | -5% | 13µM*
Cc1ccc(C(=O)Nc2ccc(Br)c(C(F)(F)F)c2)cc1 | 1.6µM* | ? | 2% | . | 6.7µM* | -25% | .
COc1cc(OC)cc(-c2cc3nc(C)c(CCC(=O)O)c(C)n3n2)c1 | 1.5µM* | ? | -5% | 0% | 11µM* | 4% | 2.6µM*
Cc1nc2ccn(Cc3ccco3)c(=O)c2cc1C(=O)N1CCN(c2ccccc2F)CC1 | 22% | . | 7% | 7% | . | . | .
CN(c1ccccc1)S(=O)(=O)c1cccc(C(=O)Nc2nccs2)c1 | 6% | -13% | -1% | 23% | . | . | .
Cc1cc(Br)ccc1NC(=O)CCS(=O)(=O)c1cccc2nsnc12 | 18%[9.27 µM] | . | 3% | 2% | . | . | .
C=CCN(c1ccccc1OC)S(=O)(=O)c1cccc(C(=O)OCC(=O)N2CCOCC2)c1 | -3% | -5% | 0% | 10% | . | . | .
Cc1ccnc2c1ccc1cccnc12 | ? | ? | 18% | ? | -17% | ? | .
N#Cc1cc(-c2ccccc2)[nH]c1-c1nccc2ccccc12 | 9.2µM* | 9.2µM* | 0% | -14% | -12% | -4% | ?
Cc1ccc(C(=O)O/N=C/c2ccc(N(C)C)cc2)cc1 | 9% | ? | 0% | -2% | . | . | .
O=S(=O)(c1ccccc1)N1CCC(O)(CSc2ccc(Cl)cc2)CC1 | 9.2µM* | -6% | 0% | -9% | 3% | -4% | .
COc1ccc(C(=O)N2CCN(c3ccc([N+](=O)[O-])c(NCCc4ccc(OC)c(OC)c4)c3)CC2)cc1 | 2.9µM* | ? | 3% | ? | 1% | -24% | 5.8µM*
Cc1c(Cl)cccc1NC(=O)Cn1nc(C)n2cccc2c1=O | 14% | 27% | 0% | -1% | . | . | .
CC(C)NS(=O)(=O)c1ccc(NC(=S)NC(=O)c2ccc(-c3ccccc3)cc2)cc1 | 2.1µM* | ? | 0% | -5% | -1% | -9% | 4.6µM*
Cc1ccc(C(=O)N2CCc3cc4c(cc3C2C)OCCCO4)cc1 (configuration not stated) | -10% | -5% | 0% | ? | . | . | .
Cn1c(=O)n(C)c2cc(NC(=O)CSc3nc4ccccc4c(=O)[nH]3)ccc21 | ? | ? | 3% | 1% | . | . | .
CCN1/C(=C/c2ccc3cccc(C)c3[n+]2CC)Sc2ccccc21 | 2.6µM* | -1% | -1% | ? | 0% | ? | 2.1µM*
COc1ccc(-c2nc(-c3ccccc3)c(-c3cc([N+](=O)[O-])ccc3C)[nH]2)cc1O | 1% | ? | 4% | -22% | . | . | .
CCCc1ccc(OCC(=O)Nc2sc(C(=O)OCC)c(C)c2C(=O)OCC)cc1 | ? | . | 0% | -7% | . | . | .
CCOc1ccc(NS(=O)(=O)c2cc(OC)ccc2OC)cc1 | -12% | -4% | 0% | -3% | . | . | .
N=c1nc(-c2ccccc2)n(-c2ccccc2)s1 | 12% | . | . | 0% | . | . | .
CCc1ccc2nc(N3CCN(C(=O)c4ccccc4)CC3)sc2c1 | . | . | 0% | -9% | . | . | .
COc1ccc(NS(=O)(=O)c2cccc(NC(=O)c3ccc(Cl)nc3)c2)cc1 | 0.58µM* | ? | 0% | ? | 0% | -5% | 1.6µM*
Cc1ccc(S(=O)(=O)c2c(O)c3ccc(C(=O)O)cc3[nH]c2=O)cc1 | 2% | 2% | -1% | 4% | . | . | .
SMILES | Nrf2 inh | ELG1 repair inh | Nrf2 ARE act | A549 tox-1 | FLuc counter 3 | A549 tox-2 | Nrf2 ARE inh
O=C(Nc1cccc(Cl)c1)c1nc[nH]c1C(=O)NCCCCNC(=O)c1[nH]cnc1C(=O)Nc1cccc(Cl)c1 | 9% | 8% | -1% | -1% | . | . | .
CN(Cc1cnc2nc(N)nc(N)c2n1)c1ccc(C(=O)NC(CCC(=O)O)C(=O)O)c2ccccc12 (configuration not stated) | 0.041µM* | . | 0% | -23% | -20% | -18% | 0.033µM*
O=C1COc2ccc(C(=O)c3ccccc3C(=O)NCc3ccco3)cc2N1 | -22% | 21% | 3% | 0% | . | . | .
Cc1ccc(S(=O)(=O)NCc2ccncc2)cc1C | 2.3µM* | 19% | -1% | -6% | -2% | -1% | 2.1µM*
O=C(C1=NN[C@@H]2C(=O)N(Cc3ccccc3)C(=O)[C@H]12)c1ccc([N+](=O)[O-])cc1 | 1% | 0% | -1% | 1% | . | . | .
CCC(Sc1nnc(-c2ccc(OC)cc2)c(-c2ccc(OC)cc2)n1)C(=O)Nc1cccc(OC)c1 (configuration not stated) | . | . | 1% | -4% | . | . | .
Cn1c(C(=O)N2CCCC2)cc2c(=O)n(C)c3ccccc3c21 | -2% | -14% | 4% | 2% | . | . | .
CCC(C)(CCN1CCOCC1)N(Cc1cc2ccccc2n(C)c1=O)C(=O)C1CCCCC1 (configuration not stated) | 7% | . | . | -15% | . | . | .
CCN(CC)S(=O)(=O)c1ccc(NC(=O)c2ccc3c(=O)n4c(nc3c2)CCCCC4)cc1 | 9.2µM* | . | 0% | ? | -9% | -15% | 8.2µM*
COc1ccc(-c2noc(C3CCCN(C(=O)c4ccccc4)C3)n2)cc1 (configuration not stated) | ? | -20% | 1% | 0% | . | . | .
NCCCNc1ncnc2ccc(-c3ccc4c(c3)OCO4)cc12 | 0% | . | . | -8% | . | . | .
CC1CCN(c2c(NCc3ccc(C(=O)N4c5ccccc5CC4C)cc3)c(=O)c2=O)CC1 (configuration not stated) | 9.2µM* | ? | 3% | -19% | -24% | -21% | 2.1µM*
COc1ccc(-c2ccc(OC)c(C3C4C=CCC(C)C4C(=O)N3Cc3ccccc3)c2)cc1 (configuration not stated) | ? | . | . | -1% | . | . | .
Cc1ccc(-c2nnc(SCC(=O)NC3CCCC3)nc2-c2ccc(C)cc2)cc1 | 1.8µM* | . | 1% | ? | -3% | -9% | -14%
Cc1cc(C)n(S(=O)(=O)/C=C/c2ccccc2)n1 | 9.2µM* | 7% | 3.2µM* | ? | 2% | -15% | -8%
N#Cc1ccccc1NC(=O)COC(=O)c1cccs1 | ? | 14% | 21% | 2% | . | . | .
O=C(Nc1ccc2nc(SCCOc3ccccc3Cl)sc2c1)c1cccs1 | 9.2µM* | . | 2% | 0% | -18% | -3% | 8.2µM*
Clc1cccc(Cl)c1C[n+]1cccc2ccccc21 | 4.1µM* | . | -1% | -13% | 1% | 4% | ?
